The values that follow come from PubChem BioAssay.

Assay [1] is described as follows: small molecules captured by biotinylated probe aFSTL3 – biochemical, small-molecule microarray, fluorescence 635/667, stem cell growth factor project, primary screen (AID 1064).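 Further: measures binding of the biotinylated anti-FSTL3 antibody to printed compounds.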 Particulars: higher = more signal.
A short description of assay [2]: binders from COS7 lysate, DM2A8 probe, primary screen, torsin A project, cell lysate, small-molecule microarray, fluorescence 635/667 (AID 1065). The settings on record: higher = more signal, COS7 lysate expressing mutant human TOR1A.
Assay [3] is described as follows: small molecules captured by biotinylated probe aFGF2 – biochemical, small-molecule microarray, fluorescence 635/667, stem cell growth factor project, primary screen (AID 1067).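 Further: measures binding of biotinylated aFGF2 protein to printed compounds on slides; z-score merges feature fluorescence and signal-to-noise across triplicate slides.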 Particulars: higher = more signal.
The nature of assay [4]: small molecules captured by biotinylated probe aFGF10 – biochemical, small-molecule microarray, fluorescence 635/667, stem cell growth factor project, primary screen (AID 1071).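 Further: score merges 667 nm spot intensity and signal to noise from triplicate slides.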 The settings on record: higher = more signal.
Assay [5] has as its target Neurogenic locus notch homolog protein 2 (Homo sapiens) (UniProt Q04721). Nature of the assay: small molecules binding Notch2 protein – biochemical, small-molecule microarray, 635 nm fluorescence, stem cell growth factors, primary screen (AID 1073). Particulars: higher = more signal.
For assay [6], the target named is Pro-neuregulin-1, membrane-bound isoform (Homo sapiens) (UniProt Q02297). Nature of the assay: small molecules binding neuregulin-1 protein – biochemical, small-molecule microarray, fluorescence 635/667, psychiatric disease protein project, primary screen (AID 1075).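 Further: score combines 667 nm spot fluorescence with signal to noise.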 Particulars: NRG1 binding, 635 nm fluorescence, higher = more signal.
Chain of Pro-neuregulin-1, membrane-bound isoform (Homo sapiens) (Q02297 whole entry, looked up, the tested form may be a part, canonical isoform): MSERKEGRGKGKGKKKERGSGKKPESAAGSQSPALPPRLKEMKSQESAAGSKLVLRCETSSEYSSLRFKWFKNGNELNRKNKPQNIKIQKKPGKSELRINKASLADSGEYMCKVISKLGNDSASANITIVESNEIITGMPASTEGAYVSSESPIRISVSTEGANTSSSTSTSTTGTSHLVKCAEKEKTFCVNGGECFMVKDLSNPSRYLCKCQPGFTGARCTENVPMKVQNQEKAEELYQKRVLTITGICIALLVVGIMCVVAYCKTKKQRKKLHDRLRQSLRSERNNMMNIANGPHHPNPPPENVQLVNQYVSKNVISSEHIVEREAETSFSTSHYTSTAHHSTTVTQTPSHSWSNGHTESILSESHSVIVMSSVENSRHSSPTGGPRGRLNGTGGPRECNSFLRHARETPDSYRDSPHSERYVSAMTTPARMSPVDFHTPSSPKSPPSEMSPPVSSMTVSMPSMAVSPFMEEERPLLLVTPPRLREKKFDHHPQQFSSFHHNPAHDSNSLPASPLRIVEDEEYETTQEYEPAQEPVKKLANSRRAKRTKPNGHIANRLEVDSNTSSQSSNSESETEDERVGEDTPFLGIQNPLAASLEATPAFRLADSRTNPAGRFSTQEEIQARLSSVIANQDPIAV
In assay [7] the test system is Neuregulin-1 EGF-like domain. Nature of the assay: small molecules binding NRG1 EGF domain – biochemical, small-molecule microarray, 635 nm fluorescence, primary screen (AID 1081).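 Further: binding of the protein to compounds printed on small-molecule microarray slides.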 Particulars: higher = more signal.
A short description of assay [8]: FRG1 expression reporter modulators in myotubes – cell-based, C2C12 myotubes, firefly/Renilla luciferase, luminescence, FRG1 inhibition for FSHD, primary screen (AID 1084). Particulars: FRG1 promoter luciferase, higher = more signal, called active from +8 up or from −8 down.
The nature of assay [9]: small molecules captured by biotinylated probe aFST – biochemical, small-molecule microarray, fluorescence 635/667, stem cell growth factor project, primary screen (AID 1086).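 Further: score merges 667 nm fluorescence with signal-to-noise of each printed compound spot.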 The settings on record: higher = more signal.
Assay [10] is described as follows: binders of probe aHhip on microarray, primary screen, stem cell growth factor project, biochemical, small-molecule microarray, fluorescence 635/667 (AID 1087).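 Further: score merges spot fluorescence at 667nm with spot signal to noise ratio.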 The settings on record: higher = more signal.
The subject of assay [11] is PRMT1 (protein arginine N-methyltransferase 1). In words: small molecules binding arginine methyltransferase PRMT1 – biochemical, small-molecule microarray, 635 nm fluorescence, primary screen (AID 1088).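 Further: binding of Prmt1 protein to compounds spotted on small-molecule microarray slides.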 Particulars: higher = more signal.
A short description of assay [12]: growth effects on S. cerevisiae YJM789 – YJM789 clinical isolate, OD600, 24 h, basal, primary screen (AID 1089).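 Further: growth of clinical yeast isolate S. cerevisiae YJM 789 seeded 1000 cells per well; test concentration not given here.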 Particulars: higher = more signal, called active from +8 up or from −8 down.
A short description of assay [13]: S. pombe growth modifiers, basal conditions – strain 972, OD600, 24 h, no modulator, primary screen (AID 1090).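 Further: basal condition with compound alone and no growth modifier present; test concentration not given here.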 Particulars: S. pombe 972 growth, higher = more signal, called active from +8 up or from −8 down.
Assay [14] in a line: budding yeast growth modifiers under rapamycin – strain BY4716, OD600, 96 h, primary screen (AID 1091). Further: test concentration not given here. Particulars: S. cerevisiae BY4716 + rapamycin, higher = more signal, called active from +8 up or from −8 down.
Assay [15] addresses Torsin-1A-interacting protein 2 (Homo sapiens) (UniProt Q8NFQ8). Nature of the assay: small molecules binding lysate-expressed LULL1 – cell lysate, human LULL1 lysate, 635/667 nm fluorescence, primary screen (AID 1092).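 Further: probe is lysate of COS7 cells overexpressing human LULL1; score merges per-feature 667 nm fluorescence with signal-to-noise.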 The settings on record: small-molecule microarray, hLULL1 lysate binding, 635 nm fluorescence; higher = more signal.
The nature of assay [16]: optical density change of DRC41 E. coli – strain DRC41, OD650, 24 h, E. coli filamentation project, primary screen (AID 1093).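 Further: MC1000 strain lacking acrAB efflux and sulA so SOS filamentation is blocked; test concentration not given here.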 The settings on record: E. coli DRC41 growth, higher = more signal, called active from +8 up or from −8 down.
The nature of assay [17]: probe aLefty2 binding to arrayed compounds – biochemical, biotinylated probe, 635/667 nm fluorescence, primary screen (AID 1094).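 Further: score merges spot fluorescence near 667 nm with spot signal-to-noise ratio.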 Particulars: small-molecule microarray, higher = more signal.
Assay [18] has as its system Noggin (protein binding on small-molecule microarray). Nature of the assay: small molecules binding Noggin protein – biochemical, 635/667 nm fluorescence, primary screen (AID 1095).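 Further: score merges 667 nm feature fluorescence with signal to noise over triplicate slides.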 The settings on record: 635 nm fluorescence, higher = more signal.
In assay [19] the target is Neurogenic locus notch homolog protein 3 (Homo sapiens) (UniProt Q9UM47). In words: small molecules binding NOTCH3 protein – biochemical, 635/667 nm fluorescence, primary screen (AID 1096). The settings on record: small-molecule microarray, 635 nm fluorescence, higher = more signal.
Assay [20] in a line: probe aEGFR binding to arrayed compounds – biochemical, biotinylated probe, 635/667 nm fluorescence, primary screen (AID 1097).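 Further: probe is a biotinylated anti-EGFR antibody binding compounds printed on slides; score combines fluorescence near 667 nm and signal to noise of each spot.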 The settings on record: small-molecule microarray, higher = more signal.

Activity calls are given as the source filed them.

Chain of Torsin-1A-interacting protein 2 (Homo sapiens) (Q8NFQ8 whole entry, looked up): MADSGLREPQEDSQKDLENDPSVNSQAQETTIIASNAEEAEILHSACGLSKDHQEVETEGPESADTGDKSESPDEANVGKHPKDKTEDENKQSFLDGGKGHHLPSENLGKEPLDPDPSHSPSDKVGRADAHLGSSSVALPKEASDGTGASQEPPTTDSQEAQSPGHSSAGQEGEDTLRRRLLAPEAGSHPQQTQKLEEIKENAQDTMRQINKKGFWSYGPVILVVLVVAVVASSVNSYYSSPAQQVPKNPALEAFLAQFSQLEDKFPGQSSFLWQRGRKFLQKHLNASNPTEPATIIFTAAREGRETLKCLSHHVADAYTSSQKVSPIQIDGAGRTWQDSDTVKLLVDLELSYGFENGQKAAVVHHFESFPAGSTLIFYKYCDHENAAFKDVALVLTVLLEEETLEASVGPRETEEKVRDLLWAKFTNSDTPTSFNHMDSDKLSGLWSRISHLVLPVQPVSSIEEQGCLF
Chain of Neurogenic locus notch homolog protein 2 (Homo sapiens) (Q04721 whole entry, looked up, canonical isoform): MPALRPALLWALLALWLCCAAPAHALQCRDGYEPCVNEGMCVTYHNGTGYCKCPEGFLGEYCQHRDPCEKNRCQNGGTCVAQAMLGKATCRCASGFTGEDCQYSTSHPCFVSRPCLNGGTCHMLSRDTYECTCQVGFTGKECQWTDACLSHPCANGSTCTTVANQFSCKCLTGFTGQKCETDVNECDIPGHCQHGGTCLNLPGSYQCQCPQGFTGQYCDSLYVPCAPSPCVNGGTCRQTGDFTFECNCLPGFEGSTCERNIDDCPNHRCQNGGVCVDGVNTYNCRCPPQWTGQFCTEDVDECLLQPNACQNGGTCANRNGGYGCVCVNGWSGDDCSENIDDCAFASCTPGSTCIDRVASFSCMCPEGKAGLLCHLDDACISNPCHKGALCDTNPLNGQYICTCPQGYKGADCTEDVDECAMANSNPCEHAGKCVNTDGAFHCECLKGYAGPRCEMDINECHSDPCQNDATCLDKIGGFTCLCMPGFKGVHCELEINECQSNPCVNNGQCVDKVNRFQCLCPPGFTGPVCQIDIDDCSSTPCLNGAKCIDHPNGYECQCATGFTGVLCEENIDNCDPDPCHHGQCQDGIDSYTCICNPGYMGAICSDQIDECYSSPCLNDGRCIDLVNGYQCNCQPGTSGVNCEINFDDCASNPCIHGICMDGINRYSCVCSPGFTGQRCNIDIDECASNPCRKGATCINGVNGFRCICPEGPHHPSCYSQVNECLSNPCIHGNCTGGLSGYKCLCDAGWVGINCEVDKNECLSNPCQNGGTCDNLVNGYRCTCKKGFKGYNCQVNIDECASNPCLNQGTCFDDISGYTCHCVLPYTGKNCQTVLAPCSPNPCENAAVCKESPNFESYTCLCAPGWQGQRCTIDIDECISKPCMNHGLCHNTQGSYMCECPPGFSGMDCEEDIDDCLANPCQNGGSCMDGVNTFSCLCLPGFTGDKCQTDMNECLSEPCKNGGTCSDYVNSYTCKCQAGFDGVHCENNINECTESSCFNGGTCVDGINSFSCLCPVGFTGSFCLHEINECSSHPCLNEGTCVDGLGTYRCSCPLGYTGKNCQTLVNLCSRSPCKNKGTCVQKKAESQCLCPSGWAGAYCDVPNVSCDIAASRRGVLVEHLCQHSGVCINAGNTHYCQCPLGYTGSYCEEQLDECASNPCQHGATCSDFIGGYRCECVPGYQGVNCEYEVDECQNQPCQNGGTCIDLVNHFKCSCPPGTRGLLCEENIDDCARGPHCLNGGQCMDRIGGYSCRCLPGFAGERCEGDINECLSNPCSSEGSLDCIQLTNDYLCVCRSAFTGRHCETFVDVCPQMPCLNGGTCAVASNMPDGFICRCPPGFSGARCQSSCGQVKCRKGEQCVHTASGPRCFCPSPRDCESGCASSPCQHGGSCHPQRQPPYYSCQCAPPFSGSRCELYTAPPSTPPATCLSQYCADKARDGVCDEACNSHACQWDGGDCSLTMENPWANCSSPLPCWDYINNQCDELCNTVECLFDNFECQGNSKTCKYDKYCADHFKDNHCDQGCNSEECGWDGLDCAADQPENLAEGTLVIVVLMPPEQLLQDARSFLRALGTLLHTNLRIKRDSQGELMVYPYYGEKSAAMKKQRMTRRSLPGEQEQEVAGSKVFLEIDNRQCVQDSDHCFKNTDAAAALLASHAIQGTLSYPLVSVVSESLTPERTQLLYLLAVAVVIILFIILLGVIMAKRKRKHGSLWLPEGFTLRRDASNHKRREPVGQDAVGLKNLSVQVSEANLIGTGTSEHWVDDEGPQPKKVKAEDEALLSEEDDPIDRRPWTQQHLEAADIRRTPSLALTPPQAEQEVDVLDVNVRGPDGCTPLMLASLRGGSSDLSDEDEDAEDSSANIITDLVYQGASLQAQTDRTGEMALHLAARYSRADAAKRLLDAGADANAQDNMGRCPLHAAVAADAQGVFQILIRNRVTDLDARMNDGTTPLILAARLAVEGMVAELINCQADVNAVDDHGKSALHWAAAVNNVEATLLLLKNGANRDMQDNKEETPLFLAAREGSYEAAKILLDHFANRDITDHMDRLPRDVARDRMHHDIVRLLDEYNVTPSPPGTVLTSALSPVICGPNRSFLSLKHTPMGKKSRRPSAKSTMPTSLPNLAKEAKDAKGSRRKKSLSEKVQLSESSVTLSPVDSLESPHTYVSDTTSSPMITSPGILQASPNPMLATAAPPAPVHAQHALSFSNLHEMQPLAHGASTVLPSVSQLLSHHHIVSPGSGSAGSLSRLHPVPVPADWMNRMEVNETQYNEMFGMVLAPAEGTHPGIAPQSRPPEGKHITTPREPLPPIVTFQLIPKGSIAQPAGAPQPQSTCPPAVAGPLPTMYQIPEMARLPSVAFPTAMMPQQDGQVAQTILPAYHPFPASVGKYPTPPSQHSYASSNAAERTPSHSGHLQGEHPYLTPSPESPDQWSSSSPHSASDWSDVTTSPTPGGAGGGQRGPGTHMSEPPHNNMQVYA

Consider `COCCCNC(=O)[C@@]1(Sc2ccc(C)cc2)CC(=O)N(C(C)C)[C@@H]1c1ccc(CO)cc1I`, for which the composite z-score in assay [1] is 0.438; in assay [2], -0.107; in [3], 0.0854; in [4] it was 0.606; in assay [5], -0.622; in assay [6] it was 1.89. The composite z-score was 1.25 in assay [7]; -0.307 in assay [9]; -0.0581 in [10]; 1.31 in [11]; 2.53 in [15]; -0.0225 in [17]. Besides, the figures for the composite z-score in [18], in [19] and in assay [20] were -0.926, -0.365 and -0.21, respectively. Also, the z-score in assay [8] was -1.2 (inactive); in assay [12] it was -0.436 (inactive); in assay [13] it was -2.98 (inactive); in assay [14] it was 0.445 (inactive); in [16], -2.04 (inactive).

Consider `CC(C)c1ccc(NN2C(C(O)Cc3ccccc3)C=CC3C(=O)N(c4ccccc4)C(=O)C32)cc1` (stereo not given), for which the composite z-score in [1] was 0.0399; in assay [2], -0.0235; in assay [3] it was 0.0116; in assay [4] it was 0.408; in assay [5], 1.5; in assay [6], 1.76. Moreover, the composite z-score in assay [7] is 0.593; in [9] it was 1.36; in [10], -0.0645; in assay [11], 1.48; in assay [15], 3.51; in assay [17], 0.388. Further, the figures for the composite z-score in assay [18], in [19] and in assay [20] were 0.294, 1.07 and 0.205, respectively. In addition, the z-score in assay [8] was 0.0899 (inactive); in [12], -0.619 (inactive); in [13] it was -0.699 (inactive); in [14] it was 0.844 (inactive); in assay [16], -1.36 (inactive).

In the case of `CN1C(=O)C2C(C1=O)C1C=C(CCCO)C2C(C2CC2)N1Cc1cc2c(cc1Br)OCO2` (stereo not given), the composite z-score in [1] was 0.454; in assay [2] it was 0.919; in [3], -0.141; in assay [4], 0.271; in assay [5], 0.713; in assay [6], 1.24. For the same compound, the composite z-score is 1.29 in assay [7]; 0.252 in [9]; -0.201 in [10]; 0.84 in assay [11]; 2.82 in [15]; 0.183 in [17]. Besides, the composite z-score was determined as 0.304 in assay [18], 0.699 in assay [19] and 0.0185 in [20]. The z-score in assay [8] was -0.999 (inactive); in [12], -3.43 (inactive); in [13], -1.03 (inactive); in assay [14], -0.932 (inactive); in [16], 0.307 (inactive).

For the compound `COCCCNC(=O)[C@@]1(c2ccc([N+](=O)[O-])cc2)CC(=O)N(CC23CC4CC(CC(C4)C2)C3)[C@@H]1c1ccc(CO)cc1I`, the composite z-score in [1] was 0.456; in assay [2], -0.243; in assay [3], -0.034; in [4], 0.246; in assay [5], 0.218; in assay [6], 1.13. Moreover, the composite z-score in assay [7] was 1.3; in [9], 0.15; in assay [10], -0.236; in [11], 1.3; in assay [15], 1.75; in [17] it was 0.0283. For the same compound, the composite z-score in [18] is 0.26; in assay [19], 0.341; in assay [20], -0.183. For the same compound, the z-score in assay [8] was -2.2 (inactive); in assay [12], 1.01 (inactive); in assay [13], 1.08 (inactive); in [14], 4.92 (inactive); in assay [16], -0.254 (inactive).

`CCOC(=O)C[C@H]1[C@H](OC(=O)c2ccc(-c3ccccc3)cc2)[C@@H](NC(=O)Cc2ccc(OC)cc2)c2cc(OCCCO)ccc2N1C(=O)Cc1ccc(OC)cc1`: the composite z-score was -0.278 in [1]; -0.236 in assay [2]; -0.101 in assay [3]; 0.102 in assay [4]; 0.216 in assay [5]; 0.243 in assay [6]. In addition, the composite z-score in [7] is -0.29; in assay [9] it was 0.3; in assay [10], -0.154; in [11] it was 0.287; in [15] it was 1.55; in [17], -0.0769. The composite z-score is -0.542 in assay [18], -0.0636 in assay [19] and -0.094 in [20]. In addition, the z-score in assay [8] is -0.362 (inactive); in assay [12], 1.09 (inactive); in [13], -0.231 (inactive); in [14], 1.63 (inactive); in assay [16], 1.3 (inactive).

On to `C[C@@]12COC[C@]13C=C(Br)[C@H](C2)[C@@]1(CO1)C3=O`, for which the composite z-score in [1] was 0.129; in assay [2] it was -1.21; in [3] it was -0.04; in assay [4] it was -0.455; in assay [5], -0.895; in assay [6], -0.708. Besides, the composite z-score in assay [7] is -1.12; in [9], -0.476; in [10], -0.134; in assay [11], -1.78; in [15], -2.15; in [17] it was -0.207. The composite z-score in assay [18] was -0.508; in [19], -0.233; in [20], -0.178. The z-score in [8] is -0.293 (inactive); in assay [12], -0.0556 (inactive); in assay [13] it was -2.25 (inactive); in assay [14] it was -0.0407 (inactive); in [16], -0.768 (inactive).
